Assay outcomes as filed in PubChem BioAssay.
Rows were chosen to be rich in hits. Some 4.8% of all compounds tested hit in one or more screens of this group.
ssDAF12 agonist – S. stercoralis DAF-12 activation, primary screen. HEK293 ssDAF-12/GRIP1 lit1-tk-luc reporter, luminescence; % of 3 µM dafachronic acid response. activation, % at 6.8 µM. 370,000 compounds, 1% hits;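 active = activation above the mean over all tested compounds plus 3 SD, cut at about 0.9% in these data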;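 note: 0% = DMSO-only wells and 100% = 3 µM delta7-dafachronic acid wells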
SMARCA2 act – SMARCA2 function activation, primary screen; MG213 cells, MMTV-luciferase reporter, dexamethasone, overnight; activation, % at 9.1 µM; 370,000 compounds, 1% hits; in the data active = activation above about 7.8%;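 note: 0% = vehicle wells and 100% = reference activator wells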
DAX1 inh-1 – blocks DAX1 repression of SF-1 activated StAR promoter; HEK293T StAR-luciferase reporter, SF-1/DAX-1 repression relief; inhibition, % at 6.8 µM; 370,000 compounds, 1.1% hits;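 active = inhibition above the mean over all tested compounds plus 3 SD, cut at about 3.6% in these data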;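 note: 0% = DAX-1 cells with DMSO and 100% = cells lacking DAX-1 with DMSO; higher inhibition means more luminescence from relief of DAX-1 repression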
hgDAF-12 ag – agonists of H. glycines DAF-12 nuclear receptor; activation, % at 6.8 µM; HEK293 GAL4-hgDAF12 UAS-luciferase reporter, agonist luminescence; normalized to butyrate control; 370,000 compounds, 1.8% hits;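 active = activation above a cutoff set at the mean of all screened compounds plus 3 SD, cut at about 10% in these data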;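 note: 0% = DMSO wells and 100% = sodium butyrate wells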
DAX1 inh-2 – inhibitors of human orphan nuclear receptor DAX1 (NR0B1) | P51843 | HEK293 Gal4-DAX1 luciferase reporter, luminescence | inhibition, % at 6.75 µM | 340,000 compounds, 0.99% hits;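 active = inhibition above the mean over all tested compounds plus 3 SD, cut at about 4.2% in these data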;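 note: 0% = DAX1-transfected cells with DMSO and 100% = empty-vector control cells with DMSO; inhibition shows as a rise in luminescence from relieved DAX1 repression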
Target sequence (P51843 207-470 limits assumed): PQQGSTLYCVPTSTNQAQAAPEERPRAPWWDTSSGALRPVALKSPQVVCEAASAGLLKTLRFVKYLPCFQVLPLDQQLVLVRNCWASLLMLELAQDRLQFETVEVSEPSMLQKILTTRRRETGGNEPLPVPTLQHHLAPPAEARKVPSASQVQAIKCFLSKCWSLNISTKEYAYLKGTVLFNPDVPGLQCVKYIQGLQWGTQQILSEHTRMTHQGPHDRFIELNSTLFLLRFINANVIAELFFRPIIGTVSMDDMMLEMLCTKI
hcDAF12 agonist – H. contortus DAF-12 activation, primary screen | activation, % at 6.8 µM | HEK293 hcDAF-12 lit1-tk-luc reporter, luminescence; 0% DMSO, 100% Δ7-dafachronic acid | 370,000 compounds, 1.4% hits;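 active = activation above the mean of all tested compounds plus 3 SD, cut at about 5.5% in these data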;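 note: 100% = response to 3 µM Δ7-dafachronic acid high control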
Active calls of the source: *.

Cc1cc(NC(=O)CC(C)(C)C)nc2c1c(=O)oc1ccccc12 was read as ssDAF12 agonist -1, SMARCA2 act 4, DAX1 inh-1 0, hgDAF-12 ag 0, DAX1 inh-2 0 and hcDAF12 agonist 6.3*.
Screening O=C(NCCN1CCOCC1)c1cc(Br)ccc1Cl returned ssDAF12 agonist 1.1*, SMARCA2 act 6, DAX1 inh-1 0, hgDAF-12 ag 10, DAX1 inh-2 1 and hcDAF12 agonist 3.
`COC(=O)C1=C(C)N(Cc2cccc(C(F)(F)F)c2)C(=NCc2ccc3c(c2)OCO3)NC1CCc1ccccc1` (stereo unspecified) gave ssDAF12 agonist -1, SMARCA2 act -2, DAX1 inh-1 1, hgDAF-12 ag -1 and hcDAF12 agonist 0.
Screening CCc1nnc(NC(=O)Nc2ccccc2OC)s1 returned ssDAF12 agonist -2, SMARCA2 act 5, DAX1 inh-1 1, hgDAF-12 ag 4, DAX1 inh-2 2 and hcDAF12 agonist 3.
`COC(=O)c1cc2c(c3c4cc(OC)ccc4n(S(=O)(=O)c4ccc(OC)cc4)c13)C(=O)N(Cc1ccco1)C2` gave ssDAF12 agonist -1, SMARCA2 act 1, DAX1 inh-1 -2, hgDAF-12 ag -2 and hcDAF12 agonist 0.
`Cc1ccc(-c2csc(-c3ccncc3)n2)cc1` gave ssDAF12 agonist -1, SMARCA2 act -1, DAX1 inh-1 0, hgDAF-12 ag 11*, DAX1 inh-2 1 and hcDAF12 agonist 4.
For COc1ccc(-c2nnn3c2Cn2c4ccccc4c(=O)n2[C@@H](C)C3)cc1 the results were ssDAF12 agonist -2, SMARCA2 act 0, DAX1 inh-1 -2, hgDAF-12 ag 0 and hcDAF12 agonist -4.
For Cc1ccc(S(=O)(=O)N2CCCCC2)cc1NC(=O)c1ccc2ccccc2n1 the results were ssDAF12 agonist -1, SMARCA2 act 0, DAX1 inh-1 0, hgDAF-12 ag -1, DAX1 inh-2 0 and hcDAF12 agonist -1.
For COc1ccc(NS(=O)(=O)c2cccc(C(=O)NCC(c3ccc(OC)cc3)N3CCCC3)c2)cc1 (stereo unspecified) the results were ssDAF12 agonist -1, SMARCA2 act -2, DAX1 inh-1 4.2*, hgDAF-12 ag 4, DAX1 inh-2 1 and hcDAF12 agonist 0.
CC(=O)c1sc(=S)n(Cc2ccccc2)c1C was read as ssDAF12 agonist -1, SMARCA2 act -1, DAX1 inh-1 0, hgDAF-12 ag -1, DAX1 inh-2 0 and hcDAF12 agonist -2.
`CC1CCC(NC(=O)C2c3ccccc3C(=O)N2CCCN2CCOCC2)CC1` (stereo unspecified) gave ssDAF12 agonist 1.0*, SMARCA2 act 0, DAX1 inh-1 -1, hgDAF-12 ag -2, DAX1 inh-2 4.7* and hcDAF12 agonist -1.
CCC(C)[C@H](NC(=O)N1CC(=O)Nc2ccccc21)C(=O)N[C@@H](Cc1c[nH]c2ccccc12)C(=O)O (stereo partly specified) was read as ssDAF12 agonist 0, SMARCA2 act 4, DAX1 inh-1 1, hgDAF-12 ag -2, DAX1 inh-2 4 and hcDAF12 agonist 5.9*.
`Oc1ccc(Nc2ncnc3ccccc23)cc1` gave ssDAF12 agonist -1, SMARCA2 act -2, DAX1 inh-1 1, hgDAF-12 ag 0, DAX1 inh-2 1 and hcDAF12 agonist 0.
CCCCCCCCNS(=O)(=O)CC1NCc2ccc(C)cc21 (stereo unspecified) was read as ssDAF12 agonist -2, SMARCA2 act 0, DAX1 inh-1 0, hgDAF-12 ag 2 and hcDAF12 agonist 1.
For C[C@@H]1COc2cc(Br)ccc2S(=O)(=O)N1Cc1cn(CCC2OCCCO2)nn1 the results were ssDAF12 agonist -2, SMARCA2 act -1, DAX1 inh-1 0, hgDAF-12 ag -4 and hcDAF12 agonist -2.
`N#Cc1ccccc1OCC(=O)OCC(=O)c1c[nH]c2ccccc12` gave ssDAF12 agonist 0, SMARCA2 act -1, DAX1 inh-1 4.1*, hgDAF-12 ag 2, DAX1 inh-2 0 and hcDAF12 agonist 2.
For O=C(COC(=O)c1cc[n+]([O-])cc1)Nc1ccc(SC(F)F)cc1 the results were ssDAF12 agonist 1.2*, SMARCA2 act 4, DAX1 inh-1 1, hgDAF-12 ag 1, DAX1 inh-2 0 and hcDAF12 agonist 0.
Screening CCN(CC)CCNc1ncnc2c1sc1nc(N3CCOCC3)c3c(c12)CC(C)(C)SC3 returned ssDAF12 agonist 1.1*, SMARCA2 act 7, DAX1 inh-1 0, hgDAF-12 ag -1, DAX1 inh-2 0 and hcDAF12 agonist -2.
CC1CCN(C(=O)Cn2c(=O)oc3cc(S(=O)(=O)N4CCCCC4)ccc32)CC1 was read as ssDAF12 agonist -1, SMARCA2 act 0, DAX1 inh-1 2, hgDAF-12 ag -1, DAX1 inh-2 4.9* and hcDAF12 agonist -1.
`Cc1cc(C)cc(Nc2ncc3c(n2)CC(c2ccco2)CC3=O)c1` (stereo unspecified) gave ssDAF12 agonist -2, SMARCA2 act -1, DAX1 inh-1 -1, hgDAF-12 ag -1, DAX1 inh-2 0 and hcDAF12 agonist -2.
For N#C/C(=C\c1ccc(N2CCOCC2)o1)C(=O)NCC1CCCO1 (stereo unspecified) the results were ssDAF12 agonist 12*, SMARCA2 act 1, DAX1 inh-1 0, hgDAF-12 ag 1, DAX1 inh-2 -1 and hcDAF12 agonist -2.
Screening COc1ccccc1Cc1c(-c2cccc(Br)c2)nc2ccc(Br)cn12 returned ssDAF12 agonist 0, SMARCA2 act 7.9*, DAX1 inh-1 4, hgDAF-12 ag 9 and hcDAF12 agonist 4.
COC(=O)/C(=C/c1c[nH]c2ccccc12)[N+](=O)[O-] was read as ssDAF12 agonist 0, SMARCA2 act 4, DAX1 inh-1 0, hgDAF-12 ag -1, DAX1 inh-2 0 and hcDAF12 agonist 3.
For O=C(CCNC(=O)c1ccccc1Cl)Nc1ccc(Br)c(C(F)(F)F)c1 the results were ssDAF12 agonist 19*, SMARCA2 act -1, DAX1 inh-1 0, hgDAF-12 ag 0, DAX1 inh-2 0 and hcDAF12 agonist 0.
Screening COC(=O)c1ccc(NC(=O)C[n+]2ccccc2)cc1 returned ssDAF12 agonist 1.8*, SMARCA2 act -1, DAX1 inh-1 0, hgDAF-12 ag 4, DAX1 inh-2 0 and hcDAF12 agonist 5.
Screening CC1C(O)=C(c2nc3ccccc3[nH]2)C(=N)N1c1ccccc1 (stereo unspecified) returned ssDAF12 agonist -1, SMARCA2 act 2, DAX1 inh-1 0, hgDAF-12 ag 13*, DAX1 inh-2 2 and hcDAF12 agonist 0.
COC(=O)CC#C[C@H](C)[C@@H](NS(=O)(=O)c1ccc(C)cc1)C1CCCCC1 was read as ssDAF12 agonist -1, SMARCA2 act -1, DAX1 inh-1 0, hgDAF-12 ag -1 and hcDAF12 agonist -2.
